Laboratory results taken from PubChem BioAssay (NCI).
This is part of a sample that, as a whole, favours compounds with a hit. Of some 79,000 tested, about 15% had one in any assay. Active and inactive are the calls of the source. Cut-off read from the data, not from the text of the source: active = growth inhibition above about 70%; inactive = the rest.

What was measured:
[1] = NCI Yeast Anticancer Drug Screen. Data for the rad50 strain (AID 155);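 note: 0% = growth of vehicle-only cultures of the same strain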; conditions: S. cerevisiae rad50 strain growth inhibition; at 50.0 µM; stronger effect = higher value
Procedure, shortened: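 A DNA repair-deficient yeast mutant serves as the test organism; compound-induced growth inhibition is calculated against vehicle-treated cells.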

[2] = NCI Yeast Anticancer Drug Screen. Data for the mec2-1 strain (AID 157); conditions: S. cerevisiae mec2-1 strain, at 50.0 µM, stronger effect = higher value
Procedure, shortened: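 mec2-1 yeast strain, carrying an alteration in DNA damage repair or cell cycle control, was exposed to compounds; growth inhibition was measured relative to vehicle-treated controls.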

[3] = NCI Yeast Anticancer Drug Screen. Data for the sgs1 mgt1 strain (AID 161);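 note: 0% = growth of cultures given vehicle only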; conditions: S. cerevisiae sgs1 mgt1 strain, at 50.0 µM, stronger effect = higher value
Procedure, shortened: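 Growth of a repair-deficient yeast mutant was monitored after compound treatment and expressed as inhibition relative to vehicle-treated cultures.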

[4] = NCI Yeast Anticancer Drug Screen. Data for the cln2 rad14 strain (AID 165);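 note: 0% = growth equal to vehicle treated cultures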; conditions: S. cerevisiae cln2 rad14 strain, at 50.0 µM, stronger effect = higher value
Procedure, shortened: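 Yeast carrying cln2 and rad14 alterations (cell cycle control and DNA damage repair) were exposed to compounds. Growth inhibition was measured against vehicle-treated controls.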

[5] = NCI Yeast Anticancer Drug Screen. Data for the bub3 strain (AID 167); conditions: S. cerevisiae bub3 mutant strain, at 50.0 µM, stronger effect = higher value
Procedure, shortened: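 Inhibition values come from growth of compound-treated mutant yeast normalised to vehicle-treated controls.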

[6] = NCI Yeast Anticancer Drug Screen. Data for the mlh1 rad18 strain (AID 175); conditions: S. cerevisiae mlh1 rad18 strain growth inhibition; at 50.0 µM; stronger effect = higher value
Procedure, shortened: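 Growth inhibition of the yeast strain was measured after compound exposure and expressed relative to vehicle-treated controls. The strain carries defined defects in DNA damage repair.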

Measured: growth inhibition

CCCCON1C[C@H](OC(C)=O)C(OC(C)=O)[C@H](OC(C)=O)C1 (stereo not given in full)
inactive: [1] -44.8% | [2] -15.9% | [3] -39.1% | [4] -10.4% | [5] 16.9% | [6] -24.6%

COc1ccc(NC(=S)Nc2ccccc2)cc1
inactive: [1] 4.8% | [2] -36.8% | [3] -22.6% | [4] -46.9% | [5] -21.8% | [6] -8.4%

C=Nc1ccc([N+](=O)[O-])cc1
inactive: [1] 6.9% | [2] 10.2% | [3] -1.3% | [4] 14.6% | [5] -4.75% | [6] 26.3%

N[C@@H](Cc1ccccc1)C(=O)NCCNC(=O)[C@@H](N)Cc1ccccc1
inactive: [1] -13.1% | [2] -3.25% | [3] -8.85% | [4] 17.2% | [5] -0.7% | [6] 3.45%

COc1cc(C2CC=CCC2C(=O)O)cc(OC)c1OC (stereo not given)
inactive: [1] -13.6% | [2] 2.4% | [3] -0.65% | [4] 7.95% | [5] -0.25% | [6] 0.9%

COc1cc(C)cc2c1C(=O)C(Br)=CC2=O
active: [1] 91.2% | [2] 92.3% | [3] 91.9% | [4] 91.8% | [5] 91.8% | [6] 89.8%

CC(=O)c1ccc(C)cc1C
inactive: [1] 27.9% | [2] 4.35% | [3] 15.3% | [4] 2.65% | [5] 15.4% | [6] 2.95%

OC(c1ccccc1)(C1CCNCC1)C1CC1 (stereo not given)
inactive: [1] 9.8% | [2] -10.4% | [3] -4% | [4] -20.4% | [5] -16.6% | [6] -6.45%

Cc1ccc(NC(=O)OCCOc2ccccc2)cc1NC(=O)OCCOc1ccccc1
inactive: [1] 10.3% | [2] 17.1% | [3] 28% | [4] 6.3% | [5] 3.1% | [6] 33.9%

CC1CC/C(=C\c2ccccc2)C(=O)/C1=C/c1ccccc1 (stereo not given)
inactive: [1] 22.2% | [2] -11.1% | [3] 13.8% | [4] 9.45% | [5] 30.2% | [6] 28.8%

CC(C)c1ccc(C(=O)OCCCc2ccccc2)cc1
inactive: [1] 8.7% | [2] -5.65% | [3] 18.2% | [4] -10.7% | [5] 4% | [6] 0.8%

Cc1cccc(C2=C/C(=C(\SS/C(C(=O)c3ccc(OCC(=O)O)c(Cl)c3Cl)=C3\C=C(c4cccc(C)c4)SS3)C(=O)c3ccc(OCC(=O)O)c(Cl)c3Cl)SS2)c1
inactive: [1] -6.65% | [2] -22.8% | [3] -0.6% | [4] 1.95% | [5] -5.15% | [6] -10.7%

CCOC(=O)Nc1cc([N+](C)(C)C)ccc1OCCOc1ccc([N+](C)(C)C)cc1
inactive: [1] -0.4% | [2] 5.35% | [3] -8.4% | [4] -8.8% | [5] -1.65% | [6] 28.6%

C=CC1=C(C)C2=NC1=CC1=NC(=CC3=C(C)C4=C(O)CC(=C5NC(=C2)C(C)C5CCC(=O)OC)C4=N3)C(CC)=C1C (stereo not given)
inactive: [1] 8.85% | [2] -1.5% | [3] 19.4% | [4] 3.65% | [5] -2.05% | [6] 22.2%

O=C(C#CP(=O)(O)c1ccccc1)c1ccccc1
inactive: [1] 22.5% | [2] 16.4% | [3] -6.2% | [4] 17.5% | [5] -17.6% | [6] 3.05%

O=C(CCNC(=O)OCc1ccccc1)NC(Cc1ccccc1)C(=O)OCc1ccccc1 (stereo not given)
inactive: [1] -0.9% | [2] -14.2% | [3] 4.55% | [4] -15.3% | [5] 2.4% | [6] 7.65%

C/C(O)=C(\N=Nc1ccccc1)C(N)=O
inactive: [1] -9.45% | [2] 7.95% | [3] 5.9% | [4] -28.9% | [5] -0.8% | [6] -3.45%

CN1C(=O)N(C)C2(CCN(CC(CC3OCCO3)c3ccc(F)cc3)CC2)C1=O (stereo not given)
inactive: [1] -15.8% | [2] 7.85% | [3] 0.4% | [4] 2.5% | [5] -6.8% | [6] -1.55%

CO[C@H]1CC[C@@]2(C)C(=CC[C@H]3[C@@H]4CC[C@H]([C@H](C)CCCC(C)C)[C@@]4(C)CC[C@@H]32)C1
inactive: [1] -4.65% | [2] -20.4% | [3] 18.1% | [4] 24.7% | [5] 17.2% | [6] 9%

O=S1(=O)c2ccc(cc2)N=CC=Nc2ccc1cc2
inactive: [1] 5.25% | [2] -11.7% | [3] 10% | [4] -2.4% | [5] 14.3% | [6] 12.1%

COc1ccccc1NC(=S)N/N=C/c1cccc(C)n1
inactive: [1] 9.45% | [2] -9.9% | [3] 20.1% | [4] -3.7% | [5] 5.5% | [6] 40%

CCCCCCCC(=O)C(C)C
inactive: [1] 7.55% | [2] 5.85% | [3] 11.8% | [4] 4.4% | [5] 9.6% | [6] 4.35%

Nc1cccc2c(S(=O)(=O)O)cccc12
inactive: [1] -2.9% | [2] -3.15% | [3] -11.9% | [4] -66.7% | [5] 0.3% | [6] 0.75%

O=C(O)c1ccc2c(c1)S(=O)(=O)c1ccccc1C2=O
inactive: [1] 14.1% | [2] 17.5% | [3] -3.8% | [4] 9.6% | [5] 23.9% | [6] 17.1%

COC1=CC(=O)O/C1=C(\OC)C1OC1c1ccccc1 (stereo not given)
inactive: [1] -4% | [2] -7.25% | [3] 2.9% | [4] -1.35% | [5] -6.5% | [6] -24.9%

COCCn1nc(-c2ccc(Cl)cc2)c(-c2ccc(Cl)cc2)c(C(C)=O)c1=O
inactive: [1] 12.2% | [2] -5.15% | [3] 0.9% | [4] 9.05% | [5] -1.7% | [6] -7.85%

COc1ccc(/C=N/n2cnc3c(c2=O)S/C(=C2/SC(=S)N(c4ccc(C)cc4)C2=O)N3c2ccccc2)cc1
inactive: [1] -29.5% | [2] -57.2% | [3] -12.8% | [4] -75% | [5] -25.9% | [6] -11.9%

O=c1c2ccccc2oc2cc3c(c(O)c12)CCCC3
inactive: [1] -7.65% | [2] -13.9% | [3] -14.5% | [4] -6.95% | [5] 3.15% | [6] -2.95%

Cc1cc(=O)oc2nc(-c3ccccc3)[nH]c(=O)c12
inactive: [1] 0.3% | [2] -10.2% | [3] 3.2% | [4] -5.4% | [5] -7.15% | [6] 18.3%

N#CN1CC[C@@H]2CC3(CCC2C1)OCCO3 (stereo not given in full)
inactive: [1] 17.6% | [2] 4.3% | [3] 0.3% | [4] -4.45% | [5] -18.4% | [6] 1.5%

Cc1ccc2occ(/C=N/NC(N)=S)c(=O)c2c1
inactive: [1] -11.4% | [2] -2.7% | [3] 12.3% | [4] 0.6% | [5] 1.2% | [6] 0.8%

COC(=O)c1cc(C)c(C(=O)O)c(C)c1
inactive: [1] 13% | [2] 22.5% | [3] 26.6% | [4] 16.3% | [5] 3.9% | [6] 14.9%

CC1(C)[C@@H]2C[C@H]1C(Cc1ccccc1C[C@H]1c3cc(-c4ccccn4)ncc3[C@H]3C[C@@H]1C3(C)C)c1cc(-c3ccccn3)ncc12 (stereo not given in full)
inactive: [1] 43.3% | [2] 39.3% | [3] 10.4% | [4] 24.4% | [5] 12.2% | [6] -32.4%

CCOC(=O)CN/N=C(\N)CSS(=O)(=O)O
inactive: [1] -5.25% | [2] -17.4% | [3] -2.05% | [4] 13.3% | [5] 9.65% | [6] 3.05%

CC(C)CC(C#N)C(=O)O (stereo not given)
inactive: [1] -1.45% | [2] -1.95% | [3] -5.15% | [4] 5.45% | [5] -4.35% | [6] 2.1%

OC(CNc1ncccn1)(Cc1ccccc1)Cc1ccccc1
inactive: [1] 9% | [2] -5.2% | [3] 2.45% | [4] 19.1% | [5] 12% | [6] 21.2%

CCN(CC)Cc1cc(C)c(O)c(N=Nc2cc(OC)c(N=Nc3ccc([N+](=O)[O-])cc3)cc2OC)c1C
inactive: [1] 16% | [2] 12.4% | [3] 34.1% | [4] 34.1% | [5] 4.7% | [6] 50.1%

COc1ccc(NC(=O)NNS(=O)(=O)c2ccc(C)cc2)cc1
inactive: [1] 10.1% | [2] 6.15% | [3] 6.6% | [4] 4.9% | [5] 13.9% | [6] -36.9%

O=C(NCCCl)Nc1cccc2c1CCC2
inactive: [1] -11.1% | [2] -0.7% | [3] -9.5% | [4] -47.3% | [5] -23.1% | [6] -4.8%

CC12CCC(CC1=O)C2(C)CCC(N)=O (stereo not given)
inactive: [1] -1.55% | [2] -12% | [3] 18.2% | [4] -11.7% | [5] -17.9% | [6] -8.8%
